Test results reported in PubChem BioAssay (EPA / NIEHS).
Calls of active or inactive are those of the source. How the source made its calls: active means hit-call score of the fitted dose curve at least 0.9, where 1 is the maximum; inactive means score below 0.9.

Test: ATG_DR4_LXR_CIS: Attagene CIS-FACTORIAL HepG2 Assay for human Liver X Receptor (LXR), DR4 submotif (AID 2282929)
Conditions: HepG2 Attagene DR4 cis-reporter, mRNA transcription; actives raise or lower the signal
Protocol: ATG_CIS is a cell-based, multiplexed-readout assay that uses HepG2, a human liver cell line, with measurements taken at 24 hours after chemical dosing in a 24-well plate.ATG_DR4_LXR_CIS is one of 52 assay component(s) measured or calculated from the ATG_CIS assay. It is designed to make measurements of mRNA induction, a form of inducible reporter, as detected with fluorescence intensity signals by Reverse transcription polymerase chain reaction (RT-PCR) and Capillary electrophoresis technology.Data from the assay component ATG_DR4_LXR_CIS was analyzed into 1 assay endpoint. This assay endpoint, ATG_DR4_LXR_CIS, was analyzed with bidirectional fitting relative to DMSO as the negative control and baseline of activity. Using a type of inducible reporter, measures of mRNA for gain or loss-of-signal activity can be used to understand the reporter gene at the transcription factor-level as they relate to the gene NR1H2 and NR1H3. Furthermore, this assay endpoint can be referred to as a primary readout, because this assay has produced multiple assay endpoints where this one serves a reporter gene function. To generalize the intended target to other relatable targets, this assay endpoint is annotated to the nuclear receptor intended target family, where the subfamily is non-steroidal.
Human liver HepG2 cells are transiently transfected with multiple reporter transcription units (MRTUs) in 6-well plates using FuGene 6 reagent (Roche; 3 ml FuGene/1 mg DNA). The MRTU constructs are regulated by a cis-regulating element (promoter). […] A major difference between the CIS and TRANS system is that in CIS activities of endogenous TFs are measured, whereas the TRANS assay evaluates changes in activities of exogenous, chimeric NR-Gal4 proteins. […] At the end of 24 hour incubation, total RNA was isolated using TriZol reagent (Invitrogen). The isolated RNA is then reverse-transcribed using oligo(dT) primer and Mo-MLV reverse transcriptase (Invitrogen) with DNAse I (Ambion) treatment for 30 min. The one-tenth of the produced cDNA was amplified by PCR using Taq DNA polymerase (Invitrogen) and two reporter sequence-specific primers. The PCR products were fluorescently labeled by primer extension with 6-arboxyfluorescein (6-FAM) 5'-labeled reporter sequence-specific primer (2 min at 95 C, 20 s at 68 C and 10 min at 72 C) and these products were digested with 5U of HpaI (New England Biolabs) for 2h at 37 C. The fragments were purified using Qiaquick PCR columns (Qiagen), analyzed on an ABI 3130xL genetic analyzer (Applied Biosystems) with peak positions identified by using a set of X-rhodamine (ROX)-labeled MapMarker1000 molecular weight standards (BioVentures). The raw capillary electrophoresis data was processed using Attagraph software (Attagene).

Compound	outcome	AC50
CC1(C)O[C@@H]2C[C@H]3[C@@H]4C[C@H](F)C5=CC(=O)C=C[C@]5(C)[C@@]4(F)[C@@H](O)C[C@]3(C)[C@]2(C(=O)CO)O1	inactive	
CCC(CC)C(=O)O	inactive	
COC(=O)/C=C/C(C)=C\C=C\C(C)=C\C=C\C=C(C)\C=C\C=C(C)\C=C\C(=O)O	inactive	
CCCCCC/C=C/C=O	inactive	
O=c1cc(-c2ccccc2)oc2ccccc12	inactive	
CC1=NC(C)OC1C (stereo not given)	inactive	
Cc1cccc(OCCOc2cccc(C)c2)c1	inactive	
NC(=O)NNC(N)=O	inactive	
OC1CCCC1	inactive	
CC=C1CC2C=CC1C2 (stereo not given)		26.5 µM (active)
CC(C)=CC1CC(C)CCO1 (stereo not given)	inactive	
CC(C)(Oc1ccc(C2CC2(Cl)Cl)cc1)C(=O)O (stereo not given)	inactive	
CCc1c(C(=O)O)c(=O)cnn1-c1ccc(Cl)cc1	inactive	
CCCCC/C=C\CCC=O	inactive	
O=C(C=Cc1ccccc1)OCc1ccccc1	inactive	
O=C(O)c1ccccc1Nc1cccc(C(F)(F)F)c1		9.37 µM (active)
CCOC(=O)CC(C(C)=O)C(C)=O	inactive	
C=COCCCC	inactive	
O=C1CCCN1CCO	inactive	
O=C1CCCCCCCCCCC(=O)OCCO1	inactive	

Compound	outcome	AC50
C1CN(SSN2CCOCC2)CCO1	inactive	
CCCCC(CC)CCC(CC(C)C)OS(=O)(=O)O (stereo not given)	inactive	
CCc1nccnc1C	inactive	
CCC(C)C=O (stereo not given)	inactive	
COc1ccc2nc(N)sc2c1	inactive	
COc1ccc(-c2coc3cc(O)ccc3c2=O)cc1	inactive	
Cc1ccccc1C	inactive	
CC=CCO	inactive	
O=C(c1ccccc1)c1ccc(O)c(O)c1O	inactive	
CC(C)(C)C(=O)C=Cc1ccc(Cl)cc1		17.2 µM (active)
C=C(C)CCO	inactive	
CCOC(=O)c1ccc(N(C)C)cc1	inactive	
Cc1ccc(C2OC[C@@H]3OC(c4ccc(C)cc4)O[C@H]([C@H](O)CO)[C@@H]3O2)cc1 (stereo not given in full)	inactive	
N=c1ccn2c(n1)O[C@H]1[C@H](O)[C@@H](CO)O[C@H]12	inactive	
Cc1ccc2oc(=O)ccc2c1	inactive	
C=CCOCC(O)CCl (stereo not given)	inactive	
O=C1C=CC(=O)O1	inactive	
CC=CC(=O)N(CC)c1ccccc1C	inactive	
O=C1CCCC1	inactive	
O=c1c2ccccc2nnn1CCl	inactive	
